Test results: PubChem BioAssay (NCATS)
Results filed as inconclusive are left out. A call without a number means that no potency is given here. Calls of active or inactive are those of the source. Unless noted, calls come from the whole dose curve; as a rule, active = well fitted curve in the direction sought with a large enough effect; inconclusive = small, poorly fitted or top-dose-only effect, or another doubt; inactive = no such curve, though single readings can be large; an effect the other way counts as inactive or inconclusive.

How the values were obtained:
[1] = qHTS Assay for Identification of Small Molecule Agonists for NFkB Signaling Pathway. (AID 624478);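 note: compounds tested together with TNF alpha at its EC50 of 10 pM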
How it was run: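 Read-out: 460/530 nm emission at 405 nm excitation after 2 h LiveBLAzer loading; ME-180 NFkB-bla reporter cells exposed 5 h at 37 C to compounds with 10 pM TNF alpha final.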

[2] = Cell Proliferation Assay against the TMD8 Cell Line (AID 651645); conditions: TMD8 DLBCL cell line proliferation/viability; at 46.1 µM (top of the series);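 note: cells exposed to compound for 48 h before reading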
How it was run: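 Luminescent ATP read-out (CellTiter-Glo, 15 min RT) after 48 h compound exposure of log-growing TMD8 cells at 37C; percent activity scaled between DMSO as 100% and 9.2 uM bortezomib final as 0%.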

[3] = Cell Proliferation Assay against the HBL1 Cell Line (AID 651646); conditions: HBL1 DLBCL cells; at 46.1 µM (top of the series);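 note: cells exposed to compound for 48 h before reading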
How it was run: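 HBL1, 500 cells/well, RPMI no phenol red + 5% FBS; cpd pinned, 48 h 37C/5% CO2; CellTiter-Glo, 15 min RT, luminescence. % activity: DMSO = 100%, bortezomib 9.2 uM final = 0%.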

[4] = molecular target: Glutaminase kidney isoform, mitochondrial (Homo sapiens) (UniProt O94925); test: qHTS for Inhibitors of Glutaminase (GLS): LOPAC Validation (AID 624146);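 note: glutamate product detected by oxidase and peroxidase coupled Amplex red fluorescence gain; nearly all actives have a fitted effect of over 60% in size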
How it was run: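 hKGA in 45 mM KH2PO4 (pH 8.2), 0.02% Tween-20 with compound, then 1mM L-Glutamine (stock as added) plus glutamate oxidase/HRP/Amplex red coupling mix. Fluorescence read initially and after 30 min at RT; signal change reflects glutamate formation.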

[5] = qHTS of Trypanosoma Brucei Inhibitors: LOPAC Validation (AID 624147)
How it was run: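 Activity of T. brucei pyruvate kinase was followed by Kinase-Glo Plus luminescence after the enzyme reacted 45 min at room temperature with 130 uM ADP (final) and substrate. Test compounds were added before ADP at multiple concentrations.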

[6] = molecular target: Glucagon-like peptide 1 receptor (Homo sapiens) (UniProt P43220); test: qHTS of GLP-1 Receptor Agonists: LOPAC Validation (AID 624148);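 note: higher luminescence signal means agonism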
How it was run: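 HEK293 cells stably co-expressing GLP-1R and a cAMP-responsive luciferase reporter, plated 12 hours before compound, then incubated 4-6 hr at 37 deg C. Luminescence read 12 min after detection reagent.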

[7] = qHTS of Nrf2 Activators: LOPAC Validation (AID 624149)
How it was run: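 AREc32_Fluc cells, 1000/well, OPTI-MEM + 5% FBS, o/n 37 deg C 5% CO2; compound pin-transfer, 24 hr 37 deg C; Steady-Glo 30 min RT, luminescence read.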

[8] = HTS Assay for Allosteric Antagonists of the Human D2 Dopamine Receptor: Hit Validation in HTRF (AID 624455); note: potency is the fitted concentration of half-maximal effect
How it was run: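 HTRF read-out; cells stably expressing D1 receptor; hits scored for inhibition of D1-mediated response. Primary screen: calcium flux, force-coupled inducible Hek293 Trex D2 line, antagonism vs EC80 dopamine.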

[9] = qHTS Assay for Identification of Small Molecule Antagonists for NFkB Signaling Pathway. (AID 624479; calls by dose curve;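 note: pathway stimulated with TNF alpha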; note: potency is the fitted concentration of half-maximal effect)
[10] = Cytotoxicity counterscreen for NFkB agonists and antagonists (AID 624476);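 note: cells exposed to compound for 48 hours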; note: potency is the fitted concentration of half-maximal effect

Sequence of Glutaminase kidney isoform, mitochondrial (Homo sapiens) (O94925 whole entry, looked up, canonical isoform): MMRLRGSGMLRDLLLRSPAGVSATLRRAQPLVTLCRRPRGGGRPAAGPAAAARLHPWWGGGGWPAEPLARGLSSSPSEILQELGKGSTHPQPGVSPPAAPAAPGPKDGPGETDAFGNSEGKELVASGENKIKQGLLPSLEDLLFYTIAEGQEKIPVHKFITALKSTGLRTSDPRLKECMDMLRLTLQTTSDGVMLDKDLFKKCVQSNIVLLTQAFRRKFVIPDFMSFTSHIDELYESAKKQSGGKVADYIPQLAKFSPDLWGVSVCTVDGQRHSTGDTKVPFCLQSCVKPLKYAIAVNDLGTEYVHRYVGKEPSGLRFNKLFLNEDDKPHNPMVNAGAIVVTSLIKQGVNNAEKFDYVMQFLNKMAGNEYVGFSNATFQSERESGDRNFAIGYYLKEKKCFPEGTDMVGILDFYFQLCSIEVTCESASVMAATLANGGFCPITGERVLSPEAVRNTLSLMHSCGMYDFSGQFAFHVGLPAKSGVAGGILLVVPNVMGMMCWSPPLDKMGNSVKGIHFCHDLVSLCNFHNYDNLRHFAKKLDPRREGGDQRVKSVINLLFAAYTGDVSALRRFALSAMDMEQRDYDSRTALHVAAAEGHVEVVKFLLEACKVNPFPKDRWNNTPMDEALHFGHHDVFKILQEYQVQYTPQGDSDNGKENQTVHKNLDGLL
Sequence of Glucagon-like peptide 1 receptor (Homo sapiens) (P43220 whole entry, looked up): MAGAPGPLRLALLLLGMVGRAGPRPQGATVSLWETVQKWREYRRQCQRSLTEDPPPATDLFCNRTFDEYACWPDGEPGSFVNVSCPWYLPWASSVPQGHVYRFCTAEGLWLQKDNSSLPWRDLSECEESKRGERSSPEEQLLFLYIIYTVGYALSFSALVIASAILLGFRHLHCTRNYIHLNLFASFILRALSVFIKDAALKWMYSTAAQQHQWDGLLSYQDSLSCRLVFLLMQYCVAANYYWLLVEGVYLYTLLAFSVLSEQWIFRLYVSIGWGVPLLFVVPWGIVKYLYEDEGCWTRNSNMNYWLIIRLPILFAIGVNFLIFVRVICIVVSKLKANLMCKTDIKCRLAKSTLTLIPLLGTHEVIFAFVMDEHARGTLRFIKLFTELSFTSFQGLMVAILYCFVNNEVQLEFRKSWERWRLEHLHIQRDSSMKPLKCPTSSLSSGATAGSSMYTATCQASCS

## NC1(c2ccc(-c3nc4ccn5c(=O)[nH]nc5c4cc3-c3ccccc3)cc2)CCC1
[1]
  outcome: inactive
[2]
  viability (% of control): -0.504%
[3]
  viability, percent of control: 1.05%

## CCCCS(=N)(=O)CCC(N)C(=O)O (stereo not drawn)
[4]
  outcome: inactive
[5]
  outcome: inactive
[6]
  outcome: inactive
[7]
  outcome: inactive
[8]
  Potency: inactive

## CC(C)NCC(O)c1ccc(NS(C)(=O)=O)cc1 (stereo not drawn)
[4]
  outcome: inactive
[5]
  outcome: inactive
[6]
  outcome: inactive
[7]
  outcome: inactive
[8]
  Potency: inactive

## CC1=C(C(=O)O)N2C(=O)[C@@H](NC(=O)C(N)c3ccccc3)[C@H]2SC1 (stereo partly drawn)
[5]
  outcome: inactive
[6]
  outcome: inactive
[7]
  outcome: inactive

## Cc1ccc(S(=O)(=O)N[C@@H](Cc2ccccc2)C(=O)CCl)cc1
[4]
  outcome: inactive
[5]
  outcome: inactive
[6]
  outcome: inactive
[7]
  outcome: inactive
[8]
  Potency: inactive

## COc1cc2nc(N3CCCN(C)CC3)nc(NC3CCN(Cc4ccccc4)CC3)c2cc1OC
[4]
  outcome: inactive
[5]
  outcome: inactive
[6]
  outcome: inactive
[7]
  outcome: inactive
[8]
  Potency: inactive
[1]
  outcome: inactive
[9]
  Potency: 23.7 µM (active)
[2]
  viability (% of control): 3.15%
[3]
  viability, percent of control: 3.52%

## COc1cc2c(Nc3ccc(Br)cc3F)ncnc2cc1OCC1CCN(C)CC1
[10]
  Potency: 26.4 µM (active)
[1]
  outcome: inactive
[2]
  viability (% of control): 8.14%
[3]
  viability, percent of control: 4.03%

## CNC(=O)c1cc(Oc2ccc(NC(=O)Nc3ccc(Cl)c(C(F)(F)F)c3)cc2)ccn1
[10]
  Potency: 18.7 µM (active)
[1]
  outcome: inactive
[9]
  Potency: 9.43 µM (active)
[2]
  viability (% of control): -0.0117%
[3]
  viability, percent of control: 1.39%

## CC(=O)[C@H]1CC[C@H]2[C@@H]3CCC4=CC(=O)CC[C@]4(C)[C@H]3CC[C@]12C
[4]
  outcome: inactive
[5]
  outcome: inactive
[6]
  outcome: inactive
[7]
  outcome: inactive
[8]
  Potency: inactive

## O=C(O)C1CCCN(CCC=C(c2ccccc2)c2ccccc2)C1 (stereo not drawn)
[4]
  outcome: inactive
[5]
  outcome: inactive
[6]
  outcome: inactive
[7]
  outcome: inactive
[8]
  Potency: inactive

## CCN(CC)CCn1c(=O)c(Cc2ccc(OC)cc2)nc2ccccc21
[4]
  outcome: inactive
[5]
  outcome: inactive
[6]
  outcome: inactive
[7]
  outcome: inactive
[8]
  Potency: inactive
[10]
  Potency: inactive
[1]
  outcome: inactive
[9]
  Potency: inactive
[2]
  viability (% of control): 89.1%
[3]
  viability, percent of control: 99.1%

## CCN1CCCC1CNC(=O)c1cc(S(N)(=O)=O)ccc1OC (stereo not drawn)
[4]
  outcome: inactive
[5]
  outcome: inactive
[6]
  outcome: inactive
[7]
  outcome: inactive
[8]
  Potency: inactive

## COc1cc2ncnc(Nc3cccc(Cl)c3)c2cc1OC
[4]
  outcome: inactive
[5]
  outcome: inactive
[6]
  outcome: inactive
[7]
  outcome: inactive
[8]
  Potency: inactive

## Nc1nc(N)c2nc(CNc3ccc(C(=O)NC(CCC(=O)O)C(=O)O)cc3)cnc2n1 (stereo not drawn)
[4]
  outcome: inactive
[5]
  outcome: inactive
[6]
  outcome: inactive
[7]
  outcome: inactive
[8]
  Potency: inactive

## NC(=O)c1ccc2[nH]ccc2c1
[4]
  outcome: inactive
[5]
  outcome: inactive
[6]
  outcome: inactive
[7]
  outcome: inactive
[8]
  Potency: inactive

## NC(=O)c1cccc(N)c1
[4]
  outcome: inactive
[5]
  outcome: inactive
[6]
  outcome: inactive
[7]
  outcome: inactive
[8]
  Potency: inactive

## CC1CC2C3CCC4=CC(=O)C=C[C@]4(C)[C@@]3(F)[C@@H](O)C[C@]2(C)[C@@]1(O)C(=O)CO (stereo partly drawn)
[4]
  outcome: inactive
[5]
  outcome: inactive
[6]
  outcome: inactive
[7]
  outcome: inactive
[8]
  Potency: inactive

## N[C@@H](Cc1ccc(O)c(O)c1)C(=O)O
[5]
  outcome: inactive
[6]
  outcome: inactive
[7]
  outcome: inactive
[8]
  Potency: 8.2 µM (active)

## Cc1c(-c2ccc(O)cc2)n(Cc2ccc(OCCN3CCCCCC3)cc2)c2ccc(O)cc12
[1]
  outcome: inactive
[9]
  Potency: inactive

## CCN(CC)CC#CCOC(=O)C(O)(c1ccccc1)C1CCCCC1 (stereo not drawn)
[5]
  outcome: inactive
[6]
  outcome: inactive
[7]
  outcome: inactive
[8]
  Potency: inactive

## OCc1ccc(-c2nn(Cc3ccccc3)c3ccccc23)o1
[4]
  outcome: inactive
[5]
  outcome: inactive
[6]
  outcome: inactive
[7]
  outcome: inactive
[8]
  Potency: inactive

## CC(C)C[C@H](NC(=O)[C@H](CCc1ccccc1)NC(=O)CN1CCOCC1)C(=O)N[C@@H](Cc1ccccc1)C(=O)N[C@@H](CC(C)C)C(=O)[C@@]1(C)CO1
[10]
  Potency: 0.148 µM (active)
[1]
  outcome: inactive
[9]
  Potency: 0.0033 µM (active)
[2]
  viability (% of control): 3.43%
[3]
  viability, percent of control: 3.69%

## COc1cc([C@@H]2c3cc4c(cc3[C@H](O)[C@H]3COC(=O)[C@H]23)OCO4)cc(OC)c1OC
[1]
  outcome: inactive
[9]
  Potency: inactive
[2]
  viability (% of control): 0.77%
[3]
  viability, percent of control: 23.7%
